Reference: PubChem BioAssay (NCI)
Compounds without any hit were thinned out: in the full panel of roughly 83,000, 20% have a hit.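 Interpretation: 100, growth as untreated; towards 0, rising growth inhibition; 0, no net growth; 0 to -100, cell death. Compounds scoring below 10 were considered active.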 Active and inactive are the calls of the source.

tested on: NCI-H226 lung; experiment: NCI-60 one-dose screen, 48 h (100 = growth as untreated, 0 = no growth, -100 = all killed); conditions: 10 µM unless noted
Method: Growth inhibition of the NCI-H226 human Non-Small Cell Lung tumor cell line is measured as a screen for anti-cancer activity. Cells are grown in 96 well plates and exposed to the test compound for 48 hours. Compounds are tested at a single concentration, which is 10^-5 M for most compounds. The reported endpoint is percent growth (GI% or GIPRCNT), where numbers from 0 - 100% represent growth inhibition, and numbers from -100% - 0 represent cell death. For example, a value of 40 represents 60% growth inhibition. A value of 0 means no net growth occurred over the course of the experiment. A value of -40 indicates 40% of cells at the beginning of the experiment died by the end of the experiment. A value of -100 means all cells are dead at the end of the experiment.
NCI-60 Human Tumor Cell Lines Screen was performed using the standard one-dose NCI protocol, which is described in more detail at https://dtp.cancer.gov/discovery_development/nci-60/default.htm.
Compounds with GIPRCNT values below 10 were considered active. Activity score was based on GIPRCNT using the following formula: […]
Score is 0 for GIPRCNT values of 100 or above, 50 for GIPRCNT values of 0, and 100 for GIPRCNT values of -100.

| Compound | growth |
| --- | --- |
| CN(C)c1ccc(-c2ccc3c(c2)c(-c2ccccc2)nc(=O)n3C)cn1 | 77.2% (inactive) |
| C=Cc1cnc(Nc2ccc(OC)cc2)nc1NCCCNC(=O)C1CCC1 | 46.5% (inactive) |
| COc1cc(/C=C/C(=O)c2ccc(-n3cc(CN4CCN(c5cc6c(cc5F)c(=O)c(C(=O)O)cn6C5CC5)CC4)nn3)cc2)ccc1O | 82.1% (inactive) |
| O=C1/C=C/[C@@H](O)[C@@H]2C[C@@H](O)C[C@H]2/C=C/CCC[C@H](CCO)O1 | -38.9% (active) |
| COC(=O)CCC/C=C\C[C@H]1C=CC(=O)/C1=C/C[C@@H](O)C/C=C\CC(F)(F)F | -48% (active) |
| O=C1Nc2ccccc2/C1=C\c1c[nH]c2ccc(Br)cc12 | 34.9% (inactive) |
| COc1ccc(N2CCC(=S)NC2=S)cc1 | 86.4% (inactive) |
| C=CC(=O)Nc1ccc(Nc2nccc(-c3ccc(N4CCCC4)c(C#N)c3)n2)cc1 | 52.7% (inactive) |
| Cc1cccc[n+]1C1c2ccccc2-c2ccccc21 | 96.1% (inactive) |
| C/C(Cc1ccc(Cl)cc1)=C(\c1ccc(OCCCN(C)C)cc1)c1ccc(OC(=O)Cc2ccccc2)cc1 | 110% (inactive) |
| O=C(CC(=O)Nc1cccc(C(=O)O)c1)Nc1cccc(C(=O)O)c1 | 112% (inactive) |
| COc1cc(-c2nc3sccn3c2-c2ccnc(NCCNS(=O)(=O)c3ccc(Cl)cc3)n2)ccc1F | 8.63% (active) |
| Nc1nc(N)c(N=Nc2ccccc2)c(-c2ccccc2)n1 | 55.4% (inactive) |
| O=c1nc(-c2ccccc2)c2cc(-c3ccc(C(F)(F)F)nc3)ccc2[nH]1 | 100% (inactive) |
| O=C1Nc2ccccc2/C1=C/c1cccn1C(=O)c1ccc(Cl)s1 | 61.7% (inactive) |
| Cc1ccc(C)c(/C=C2\CN(C(=O)OC(C)(C)C)C/C(=C\c3cc(C)ccc3C)C2=O)c1 | 89% (inactive) |
| O=C(Nc1ccccc1N1CCCC1=O)c1oc2ccc(F)cc2c1-c1cnn(-c2ccccc2)c1 | 39.4% [50 µM] (inactive) |
| COc1ccccc1N(C(C)=O)C1=C(Cl)C(=O)c2ccccc2C1=O | 23.7% (inactive) |
| CC1C=CC(OC(=O)C(C)(O)CCC(O)(C(=O)OC2CC(O)C(C(C)C)CC2(C)O)C(C)C)(C(C)C)CC1 (stereo not given) | -48.6% [4.63 µM] (active) |
| NC(=O)c1cccc([C@@H]2O[C@H](CO)[C@@H](O)[C@H]2O)c1 | 73.1% (inactive) |

| Compound | growth |
| --- | --- |
| Cc1nn(-c2ccccc2)c(N)c1N=C1NC(=O)/C(=C/c2ccc(Br)cc2)S1 | 78.4% (inactive) |
| CC1(C)CC[C@]23CC[C@]4(C)[C@H](CC[C@@H]5[C@@]6(C)C/C(=C/c7ccncc7)C(=O)C(C)(C)[C@@H]6CC[C@]54C)[C@H]2[C@H]1OC3 | 90.9% (inactive) |
| O=C(/C=C/C12c3ccccc3C(c3ccccc31)C1C(=O)NC(=O)C12)c1ccc(Br)cc1 (stereo not given) | 94.4% (inactive) |
| O=C(C1=Cc2cc3ccccc3n2Cc2cnnn21)c1ccc(O)cc1 | 85.1% (inactive) |
| c1ccc(CCNc2c3ccccc3nc3ccccc23)cc1 | 56.3% (inactive) |
| Cc1ccc(-c2nc3nc(-c4ccccc4)nc(N4CCCN(S(C)(=O)=O)CC4)c3o2)cc1 | 58.1% (inactive) |
| CCN1CCN(CC(=O)Nc2nc3ccc(NCc4ccc(F)cc4)cc3s2)CC1 | 90.9% (inactive) |
| CCCCCCCC/C=C\CCCCCCCCOc1ccc(CC(=O)NCC[N+]2(C)CCOCC2)cc1 | 71.1% (inactive) |
| Cc1nc2sc(C(=O)Nc3cccc(Br)c3C)c(N)c2cc1C(O)c1ccccc1 (stereo not given) | 38.3% (inactive) |
| CCN(CC)CCN1C(=O)c2c(c(C)c3c(oc4ccc(O)cc43)c2C)C1=O | 70% (inactive) |
| COc1ccc(/C=C/C(=O)c2ccc(NC(=O)CSc3nc4c([nH]3)c(=O)n(C)c(=O)n4C)cc2)cc1OC | 81.1% (inactive) |
| Cn1cc(-c2ccc(-c3cn(C)c4ccc(Cl)cc34)[nH]2)c2cc(Cl)ccc21 | 6.47% (active) |
| C#CCn1cnc2cnc(Nc3cccc(NC(=O)C=C)c3)nc21 | 78.8% [6.25 µM] (inactive) |
| O=C(O)c1ccc(-c2ccc(/C=N/Nc3nc(Nc4ccccc4)nc(N4CCCCC4)n3)o2)cc1 | 92.4% (inactive) |
| Cc1ccc2nc(NC(=O)CSc3nc(-c4ccccc4)c(C#N)c4nnnn34)sc2c1 | 94.7% (inactive) |
| COc1ccc(/C=C/c2c(C(=O)/C=C/c3ccccc3)c(C)nc3ccccc23)cc1 | 45.5% (inactive) |
| CCN1C(=O)N(CC)C2C1NN=c1s/c(=C3\C(=O)N(CC(C)C)c4ccccc43)c(=O)n12 (stereo not given) | 61.5% (inactive) |
| COc1ccc(Cn2cc3c(c2-c2ccccc2)CCc2cnoc2-3)cc1 | 43.6% (inactive) |
| Oc1c(CN2CCC(N3CCCCC3)CC2)cc(Cc2cc(CN3CCC(N4CCCCC4)CC3)c(O)c3ncccc23)c2cccnc12 | 5.18% (active) |
| Cc1ccc2c(=O)cc(C(=O)Nc3sc4c(c3C(=O)NCc3cccnc3)CCCC4)oc2c1C | 107% (inactive) |
